# Bioassay records from PubChem BioAssay.
# A selection: hits, their analogues and other compounds. The true share with any hit is near 1.1%.
# Tb PGK inh = qHTS Assay to Find Inhibitors of Phosphoglycerate Kinase | Phosphoglycerate kinase, glycosomal (Trypanosoma brucei brucei), P07378 | 380,000 tested, 0.043% active | AID 602233, 2012 | PGK/GAPDH coupled, Kinase-Glo luminescence, 60 min | Potency, µM (top dose mostly 57.5 µM), for the others: top-dose activity change, negative = inhibition, most hits filed as inhibitors; also: nearly all actives have a fitted effect of over 60% in size
#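 Luminescent ATP detection (Kinase-Glo Plus) follows a 60-minute room-temperature incubation, with wells lacking PGK as controls. Buffer: 100 mM TEA (pH 7.6), 5 mM MgCl2, 0.01% Tween-20. Coupling enzyme GAPDH (100 nM final) supplies unstable 1,3-BPG in-well.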
# GLS inhibitor = qHTS for Inhibitors of Glutaminase (GLS); Glutaminase kidney isoform, mitochondrial (Homo sapiens), O94925; GLS enzymatic activity, qHTS titration; Potency, µM (series often up to 45.5 µM), for inactives: top-dose activity change, negative = inhibition, usual class: inhibitors; 410,000 tested, 0.21% active
#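 Compounds were pin-transferred onto hKGA, after which L-glutamine (1 mM solution) and a detection mix of glutamate oxidase, HRP and Amplex Red were added. Initial and 30 min RT fluorescence reads were collected.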
# Pin1 inh = qHTS Assay to Find Inhibitors of Pin1; Potency, µM (highest dose often 115 µM), inactives show top-dose activity, negative = inhibition, most hits filed as inhibitors; Peptidyl-prolyl cis-trans isomerase NIMA-interacting 1 (Homo sapiens), Q13526; AID 504891, 2011; Pin1 FP peptide displacement, HiFluor488, 10 min; 390,000 tested, 0.009% active; active = well fitted inhibition curve with a large enough effect in the polarisation, with a control signal flat, not every such curve was filed as active; inconclusive = small, poorly fitted or top-dose-only effect, or effect the other way, or a change in a side signal; inactive = no such curve, though single readings can be large or run the other way; the % refers to the polarisation
# Target sequence (Q13526 whole entry, looked up): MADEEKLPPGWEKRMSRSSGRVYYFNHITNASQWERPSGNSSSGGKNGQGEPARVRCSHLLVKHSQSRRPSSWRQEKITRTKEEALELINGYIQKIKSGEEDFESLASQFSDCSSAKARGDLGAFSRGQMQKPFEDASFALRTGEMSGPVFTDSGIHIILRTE
# Tb PFK inh = qHTS Assay to Find Inhibitors of T. brucei phosphofructokinase; ATP-dependent 6-phosphofructokinase (Trypanosoma brucei brucei), O15648; T. brucei PFK, ADP-Glo luminescence; 330,000 tested, 0.17% active; Potency, µM (highest dose often 57.5 µM), for inactives: at the highest dose activity, negative = inhibition, hits mostly inhibitors; AID 485367, 2010;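 also: 0% = uninhibited 1x PFK enzyme wells and -100% = no-enzyme wells; nearly all actives have a fitted effect of over 60% in size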
# Target sequence (O15648 whole entry, looked up): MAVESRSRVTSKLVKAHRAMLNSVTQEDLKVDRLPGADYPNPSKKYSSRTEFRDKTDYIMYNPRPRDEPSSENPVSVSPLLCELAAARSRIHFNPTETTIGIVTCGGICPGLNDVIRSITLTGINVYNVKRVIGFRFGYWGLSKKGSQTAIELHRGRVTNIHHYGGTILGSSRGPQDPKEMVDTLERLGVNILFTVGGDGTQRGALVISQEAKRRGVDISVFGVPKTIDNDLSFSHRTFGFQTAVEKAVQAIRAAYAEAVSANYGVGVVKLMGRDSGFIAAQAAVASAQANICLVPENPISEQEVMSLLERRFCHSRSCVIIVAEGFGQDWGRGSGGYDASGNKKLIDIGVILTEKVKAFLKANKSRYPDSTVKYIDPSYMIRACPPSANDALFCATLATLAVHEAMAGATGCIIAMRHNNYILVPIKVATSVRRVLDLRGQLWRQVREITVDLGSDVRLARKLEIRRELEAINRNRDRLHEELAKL
#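 ADP-Glo luminescence quantified ADP after 45 min at room temperature, with 1.25 nM T. brucei PFK, 0.1 mM ATP and 0.5 mM fructose-6-phosphate in pH 8.0 TEA buffer. qHTS titrations up to 57 µM; curves classified by quality.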
# VDR inhibitor = Inhibitors of the vitamin D receptor (VDR): qHTS; Vitamin D3 receptor (Homo sapiens), P11473; VDR-SRC2-3 peptide fluorescence polarization, 2 h; Potency, µM, inactives show max response, negative = inhibition, usual class: inhibitors; 400,000 tested, 0.93% active
#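 After 23 nl compound addition and a short centrifugation, plates sat for 2 hours at ambient temperature; polarization of fluorescence then indicated loss of VDR binding to peptide SRC2-3.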
# Starred values were filed as active, the others as inactive; i = inactive; ? = inconclusive; · = no result shown; ! = a repeat was not active; [ ] = dose if it differs, or a comment. Unless noted, calls follow the shape of the dose curve; as a rule, active = well fitted curve in the direction sought with a large enough effect; inconclusive = small, poorly fitted or top-dose-only effect, or another doubt; inactive = no such curve, though single readings can be large; an effect the other way counts as inactive or inconclusive. Unless noted, % is scaled to controls: 0 for no effect and ±100 for the full control effect; potency is read from the fitted curve at half-maximal effect.
SMILES,Tb PGK inh,GLS inhibitor,Pin1 inh,Tb PFK inh,VDR inhibitor
N[C@H](CCCCCP(=O)(O)O)C(=O)O,·,·,·,·,-1.3%
Nc1c(Br)cc2c3c(cccc13)-c1ccccc1-2,-14.4%,1.0%,?,·,28.2µM*
O=S(=O)(O)c1cc(O)ccc1O,5.0%,-19.1%,-4.8%,18.8%,-5.1%
CCOC(=O)c1c(NC(=O)c2c(N)n(CCCOC)c3nc4ccccc4nc23)sc2c1CCCC2,-8.1%,-9.9%,7.9%,-0.4%,-0.7%
COc1ccc(C=C2C(=O)N(C)C(=O)N(C)C2=O)cc1CSc1ccccn1,-0.2%,27.8%,1.1%,0.1%,79.4µM*
COc1ccccc1C=C1C(=O)NC(=S)NC1=O,-7.8%,-27.8%,-8.7%,·,44.7µM*
CCC1(CC)CCNC1=O,·,·,·,·,11.6%
O=C(CCS(=O)(=O)c1ccc(Br)cc1)N1CCC2(CC1)OCCO2,-6.8%,8.3%,4.7%,-8.3%,5.0%
CC1CC(OP(O)(=S)c2ccc(N(C)C)cc2NC(=O)c2cccs2)CC(C)(C)C1 (stereo not given),-4.4%,21.4%,-18.5%,-7.5%,44.7µM*
Cc1[nH]n(-c2ccccc2)c(=O)c1C(c1cccc([N+](=O)[O-])c1O)c1c(C)[nH]n(-c2ccccc2)c1=O,-3.5%,10µM*,-16.6%,?,?
C[C@@H]1O[C@@H](Oc2c(-c3ccc(O)c(O)c3)oc3cc(O)cc(O)c3c2=O)[C@H](O)[C@H](O)[C@H]1O,-15.0%,61.6%,-3.7%,-6.0%,11.6%
CCOC(=O)c1ncc2[nH]c3ccc(OCc4ccccc4)cc3c2c1COC,·,·,·,·,-0.6%
O=C(O)c1cc(O)c(O)c(O)c1,·,10µM*,·,·,50.1µM*!
COCCN(C(=O)CCl)c1c(C)cccc1C,·,·,·,·,8.6%
O=C(O)c1cc[c]([Hg][Cl])cc1,i,?,1.8%,4.26µM*,10µM*
COc1cc(/C=C(/C)[N+](=O)[O-])ccc1OCc1ccccc1Cl,-0.7%,-14.8%,1.0%,2.4%,8.91µM*
On1ccccc1=S,3.4%,49.5%,-2.9%,-25.4%,22.4µM*
c1cc[n+]2c(c1)-c1cccc[n+]1CC2,·,·,·,·,-0.3%
CCCCC/C=C\C/C=C\C/C=C\C/C=C\CCCC(=O)O,·,·,·,-6.6%,7.94µM*!
CC(C)[C@H](NC(=O)[C@H](CCC(=O)O)NC(=O)[C@H](Cc1ccccc1)NC(=O)[C@H](C)NC(=O)[C@@H](N)Cc1ccc(O)cc1)C(=O)N[C@H](C(=O)NCC(N)=O)C(C)C,·,·,·,·,-3.1%
C[C@]12CCC3C(CCC4=C(Cl)C(=O)CC[C@@]43C)C1CCC2O (stereo not given in full),·,3.2%,·,·,?
CC[C@H](Oc1ccc(Cl)cc1)C(=O)OC1C[C@H]2CC[C@@H](C1)N2C (stereo not given in full),·,·,·,·,-2.0%
CC1CC2CC(=O)C3CCCN4CCCC2[C@]34C1 (stereo not given in full),·,·,·,·,3.2%
CC1=C[C@@H]2c3cccc4[nH]cc(c34)C[C@H]2N(C)C1,0.8%,?,?,-3.4%,50.1µM*!
CCCSP(=S)(OCC)Oc1ccc(Cl)cc1Cl (stereo not given),·,·,·,·,7.08µM*
SMILES,Tb PGK inh,GLS inhibitor,Pin1 inh,Tb PFK inh,VDR inhibitor
Cc1ccc(/C=C2\C(=O)NC(=S)N(c3ccc(F)cc3)C2=O)o1,-11.1%,?,?,1.4%,-6.4%
CCCCC/C=C\C/C=C\C/C=C\C/C=C\CCCC(=O)NCCCl,·,·,·,·,27.3%
CSc1ncc(C(=O)Nc2ccc(Cl)cc2C(=O)c2ccccc2)c(C)n1,i,-0.8%,8.0%,·,0.2%
C[C@H](NC(=O)[C@@H](N)Cc1ccc(O)cc1)C(=O)N[C@@H](Cc1ccccc1)C(=O)NCC(=O)N[C@@H](Cc1ccc(O)cc1)C(=O)N1CCC[C@H]1C(=O)N[C@@H](CO)C(N)=O,·,·,·,·,2.4%
N#Cc1ccc(CN2CCCC3(CCN(C(=O)Oc4ccccc4)CC3)C2)cc1,·,·,·,·,-4.0%
O=C(O)c1cccc(N=Nc2c(O)[nH]c(=O)[nH]c2=O)c1,-4.7%,4.5%,-10.6%,0.8%,-9.1%
COc1c(O)c2c(=O)cc(OC)c3c4c(OC)cc(=O)c5c(O)c(OC)c(C[C@@H](C)OC(=O)c6ccccc6)c(c(c1C[C@@H](C)OC(=O)Oc1ccc(O)cc1)c23)c54,·,·,·,·,50.1µM*
COC(=O)[C@]1(C)CC[C@@]2(C)CC[C@@]3(C)C4=CCc5c(cc(O)c(O)c5C)[C@]4(C)CC[C@@]3(C)C2C1 (stereo not given in full),·,·,·,·,28.2µM*
CC(=O)C(Sc1ncnc2c1nnn2-c1ccc(F)cc1)C(=O)N(C)C (stereo not given),-2.7%,-9.2%,3.1%,-4.1%,50.1µM*
C[C@]12CCC3C(CC[C@@H]4C[C@H](O)CC[C@]34C)C1CCC2=O (stereo not given in full),i,-7.8%,-0.5%,0.0%,-10.2%
CC(=O)[O][Hg][c]1ccccc1,·,?,·,·,1.78µM*
CCOC(=O)c1c(NC(NC(=O)CF)C(Cl)(Cl)Cl)sc2c1CCCC2 (stereo not given),-3.9%,?,-13.1%,0.4%,44.7µM*
N#CC(C#N)=Cc1ccc(O)cc1,·,·,·,·,50.1µM*
CC[n+]1c(-c2ccccc2)c2cc(N)ccc2c2ccc(N)cc21,-8.3%,-2.0%,?,·,6.31µM*
C[N+]1(CCF)[C@@H]2CC[C@@H]1CC(OC(=O)C(O)(c1ccccc1)c1ccccc1)C2 (stereo not given in full),·,12.6%,·,·,·
Cc1cccc(N2C(=O)NC(=O)/C(=C\c3cnc(-c4ccccc4)nc3)C2=O)c1,i,1.0%,?,0.0%,50.1µM*
O=C1NC(=O)N(c2ccc(F)cc2)C(=O)/C1=C/c1ccc(N2CCOCC2)cc1,5.2%,1.3%,1.8%,0.3%,-25.4%
O=C1NC(=O)N(c2ccccc2)C(=O)/C1=C/c1coc2ccc(O)cc2c1=O,-5.2%,11.7%,-0.8%,-10.9%,50.1µM*
CN1Cc2ccccc2[C@@H]2c3cccc4[nH]cc(c34)C[C@H]21,·,·,·,·,14.1µM*
O=C1NC(=S)N(c2ccccc2)C(=O)/C1=C/c1ccco1,7.94µM*,?,?,?,?
CC(=O)OC1CC2C(C)(C)C(O)C=C[C@@]2(C)C2CC[C@]3(C)C(=CC(=O)OC3c3ccoc3)[C@]12C (stereo not given in full),·,·,·,·,25.1µM*
Cc1nn2c(=O)cc(N3CCNCC3)nc2s1,·,·,1.6%,·,·
COC(=O)c1nc(-c2ccc3c(n2)C(=O)C(N)=C(OC)C3=O)c(N)c(-c2ccc(OC)c(OC)c2O)c1C,-0.5%,-1.8%,?,-0.3%,10µM*
